Laboratory results as given in the supplement of paper PMC9588786.
± gives the standard deviation of the averaged measurements.

test system: HT-1080; assay: relative cell viability with RSL3 co-treatment (fraction of control); higher = stronger protection from RSL3-induced ferroptosis (higher viability); details: 10 µM
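Note: viability read as CCK-8 absorbance at 450 nm in cells co-exposed to the GPX4 inhibitor RSL3, relative to a 0.01% DMSO vehicle control.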

SMILES | relative cell viability
O=C1NC(=O)C(c2ccccc2[N+](=O)[O-])=C1Nc1ccc(O)c(Cl)c1 | 0.847 ± 0.031
Cc1cc(Nc2cc(N3CCN(C)CC3)nc(Sc3ccc(NC(=O)C4CC4)cc3)n2)n[nH]1 [Tozasertib (VX-680, MK-0457)] | 0.71 ± 0.01
CCNC(=O)Nc1ccc(-c2nc3c(c(N4CCOC[C@@H]4C)n2)CCN(C2COC2)C3)cc1 | 0.503 ± 0.2
N#Cc1c(O)c2c(-c3ccc(-c4ccccc4O)cc3)csc2[nH]c1=O | 0.793 ± 0.046
Cc1cc(C)c(/C=C2\C(=O)Nc3ccccc32)[nH]1 [Semaxanib (SU5416)] | 0.983 ± 0.15
COc1ccc(-c2nc(N3CCOCC3)c3sc(CN(C)c4ncc(C(=O)NO)cn4)cc3n2)cn1 | 0.577 ± 0.15
CC(C)CC(NC(=O)C(Cc1ccccc1)NC(=O)C(CCC(N)=O)NC(=O)C(Cc1ccc(O)cc1)NC(=O)C(C)NC(=O)CNC(=O)C(CCCCN)NC(=O)C(Cc1c[nH]c2ccccc12)NC(=O)C(NC(=O)C(Cc1c[nH]c2ccccc12)NC(=O)C(CCCCN)NC(=O)CNC(=O)C(CC(N)=O)NC(=O)C(CCC(=O)O)NC(=O)C(Cc1c[nH]c2ccccc12)NC(=O)C(NC(=O)C(Cc1c[nH]c2ccccc12)NC(=O)C(CO)NC(=O)CNC(=O)C1CCCN1C(=O)C(Cc1c[nH]c2ccccc12)NC(=O)C(CCC(N)=O)NC(=O)C(Cc1ccccc1)NC(=O)CNC(=O)C(N)Cc1c[nH]cn1)C(C)O)C(C)O)C(=O)NC(CCCCN)C(=O)NCC(=O)NCC(=O)NCC(=O)NCC(=O)NC(CO)C(=O)NC(CCCNC(=N)N)C(=O)NC(CCCNC(=N)N)C(=O)NC(CCCNC(=N)N)C(=O)NC(CCCNC(=N)N)C(=O)NC(CCCNC(=N)N)C(=O)NC(CCCNC(=N)N)C(=O)NC(CCCNC(=N)N)C(=O)NC(CCCNC(=N)N)C(=O)NC(CCCNC(=N)N)C(=O)O (stereo unspecified) | 0.7133 ± 0.0058
NCC(=O)Nc1ccc(-n2nc(C(F)(F)F)cc2-c2ccc3c(ccc4ccccc43)c2)cc1 | 0.06 ± 0.056
COc1ccc(COc2cc3oc(=O)c4cc(C(C)O)ccc4c3cc2OC)cc1 (stereo unspecified) [Palomid 529 (P529)] | 0.537 ± 0.2
C[C@]1(O)C[C@@H](c2nc(-c3ccc4ccc(-c5ccccc5)nc4c3)c3c(N)nccn32)C1 [Linsitinib (OSI-906)] | 0.587 ± 0.029
O=c1sn(-c2cccc3ccccc23)c(=O)n1Cc1ccccc1 [Tideglusib] | 0.74 ± 0.035
